Among the data in ChEMBL document CHEMBL4513216, “Probing the Open Global Health Chemical Diversity Library for Multistage-Active Starting Points for Next-Generation Antimalarials” (ACS Infect Dis, 2020) are INHIBITION values, retold here.

Hit rate of the full screen: of about 69,000 compounds, about 8,600 (12%) showed an effect of 50% or more. Many of the other results were omitted from the sample, so strong results are more common in it than they were.

For the test, the system named is Plasmodium berghei. Description: Screen against P. berghei liver stage (PbLuc), transformed with Luciferase, at 10uM. Type of test: functional, HepG2. The conditions noted are these: tested at 10 uM.
Take `CN1CC(=O)N(c2ccsc2)CC12CCN(C(=O)N1CCCC1)C2` (configuration not stated): the INHIBITION is given as -5.05%.

As for `COCCN(CCOC)C(=O)c1cnn(C)c1C`, the INHIBITION amounted to 90.7%.

Consider `Cc1ccc(CC(=O)N2CCOCC2c2ncon2)cc1` (configuration not stated), for which the INHIBITION was determined as 19.4%.

Consider `O=C(c1cn(CC(=O)N2CCCC2)c2ccccc12)C1CC1`, for which the INHIBITION is 71.7%.

On to `Cc1cccc(CN(Cc2cccnc2)C2CC(C)(C)NC(C)(C)C2)n1`, for which the INHIBITION is recorded as 35.2%.

For `COC(CNC(=O)C1CCN(S(C)(=O)=O)CC1)c1ccc(C)s1` (configuration not stated), the INHIBITION is listed as 36.8%.

As to `Cc1cn2c(n1)CCC(NC(=O)c1cc(C3CC3)[nH]n1)C2` (configuration not stated), the INHIBITION is reported as -1.14%.

Take `CCC1CCCN(C(=O)NCc2cccnc2-n2cccn2)C1` (configuration not stated): the INHIBITION is 33.8%.

Turning to `O=C(NC1CCCN(Cc2c(F)cccc2F)C1)c1cc[nH]n1` (configuration not stated), the INHIBITION came to 32.2%.

Regarding `O=C(C[C@@H]1COC[C@H]2CN(Cc3ccc(F)cc3)C[C@@H]12)N1CCCC1`, the INHIBITION is -21.1%.

For `c1ccc2oc(CCCN3CCOC(Cn4cncn4)C3)nc2c1` (configuration not stated), the INHIBITION is reported as 47.1%.

In the case of `CCc1n[nH]c(C(=O)N2CCN(c3ccc4ccccc4c3)CC2)c1C`, the INHIBITION is on record as 61.1%.

Consider `CC1=C(C#N)C(=O)NC(=O)/C1=C\c1c(C)[nH]n(-c2ccc(C)cc2)c1=O`, for which the INHIBITION was found to be 47.1%.

Regarding `Cc1cccc(CN2CCCC2c2cncc(Nc3nncs3)n2)c1` (configuration not stated), the INHIBITION was determined as 46.2%.

As to `Cn1c2c(c(=O)n1C)CN(C(=O)c1cccc(F)c1)CCC2`, the INHIBITION is given as 46.6%.

For `COCC1CCN(c2cc(C3CN(C)CCO3)nc(C)n2)CC1` (configuration not stated), the INHIBITION is listed as 23.9%.

Take `Cc1ncccc1C(=O)NCc1ccccc1CN(C)Cc1ccco1`: the INHIBITION turned out to be 67.3%.

For the compound `COc1cc(-n2ccnc2-c2ccc(C(=O)O)s2)ccc1NC(C)=O`, the INHIBITION was determined as 17.5%.

On to `CCOCC1c2c(ncn2C(C)C)CCN1C(=O)CC` (configuration not stated), for which the INHIBITION was 29.8%.

Take `CC(=O)N[C@H]1CCO[C@@H](c2cccc(NC(=O)Cc3ccccc3)c2)C1`: the INHIBITION stood at 13.205%.

With `Cc1ccc(C(=O)NS(=O)(=O)c2ccccc2F)c(=O)[nH]1`, the INHIBITION was 33.8%.

Take `Fc1cnc(N2CCCC3(COCCN(c4nccs4)C3)C2)nc1` (configuration not stated): the INHIBITION is on record as 29.4%.

For `COc1c(Br)c(CC2CC(CO)=NO2)c(Br)c2c1OCO2` (configuration not stated), the INHIBITION was 42.4%.

Take `Cc1ccc(CS(=O)(=O)NCc2ccco2)cc1`: the INHIBITION is 52.1%.

On to `OC(CNCCc1nnc2ccccn12)c1ccc(F)c(F)c1` (configuration not stated), for which the INHIBITION is listed as -55.3%.

Turning to `CCn1ccnc1CN1CCN(CCOc2cccc(C#N)c2)CC1`, the INHIBITION stood at 23.2%.

Take `CN1CCN(Cc2ccc(-c3ccc(-c4ccn[nH]4)cc3)nc2)CC1`: the INHIBITION is 54.9%.

For `O=S(=O)(c1c(F)cccc1F)N1CCCC1c1nnc2n1CCCCC2` (configuration not stated), the INHIBITION is on record as -21.2%.

With `CCN(CC)CCCNc1nccc(-c2cn(C)nc2C)n1`, the INHIBITION stood at 43.9%.

`Cn1cc(CN2CC(C(=O)Nc3ccccc3)C3(CCOCC3)C2)cn1` (configuration not stated): the INHIBITION was determined as 48.2%.

As for `OC1(CNCCCN2CCCc3ccccc32)CNCCOC1` (configuration not stated), the INHIBITION is 45.9%.

With `O=C(c1ccccn1)N1CCN(c2ccc(-n3cccc3)nn2)CC1`, the INHIBITION was 27.6%.

Regarding `CC(C)N(C)S(=O)(=O)N(Cc1cccs1)Cc1cccs1`, the INHIBITION worked out at 14.6%.

Regarding `Cc1ccsc1CNC(=O)NC1CCCc2c1cnn2CCO` (configuration not stated), the INHIBITION was 13.4%.

Regarding `CN(C)CCOCC1CN(C(=O)c2ccsc2)Cc2ccnn2C1` (configuration not stated), the INHIBITION stood at -10.3%.

For `COc1ccc(Nc2nc3c(C)nn(C)c3c(=O)n2C)c(C)c1`, the INHIBITION came to 29%.

Take `CCc1ccc(CN2C[C@@H]3OCCN(c4ccnc(N(C)C)n4)[C@@H]3C2)o1`: the INHIBITION is reported as 85.1%.

For the compound `CS(=O)(=O)CC(=O)N1C[C@H]2CCC[C@@]2(COCc2ccccn2)C1`, the INHIBITION is on record as 25%.

Turning to `O=S(=O)(Cc1ccccc1F)N1CCCC1c1nnc2n1CCCCC2` (configuration not stated), the INHIBITION worked out at 20.1%.

As for `CC(O)CCn1ccc2[nH]c(=O)c(C#N)cc2c1=O` (configuration not stated), the INHIBITION was -1.09%.

In the case of `CC(NC(=O)NCCCn1cncn1)c1ccc2c(c1)OCCO2` (configuration not stated), the INHIBITION is given as 21.8%.

Regarding `CS(=O)(=O)NCC1CCCN(C(=O)Nc2ccccc2F)C1` (configuration not stated), the INHIBITION worked out at 4.1%.

Consider `CN(C)CCN1CCN(C)C2(CCN(c3nccs3)CC2)C1=O`, for which the INHIBITION is 17.2%.

For the compound `CN(C)S(=O)(=O)c1ccc(CN2CCCC2c2ccsc2)o1` (configuration not stated), the INHIBITION is reported as -0.96%.

Turning to `Cc1cc(CN2CCN(C(=O)NCc3c(C)noc3C)CC2)on1`, the INHIBITION is given as 44.3%.

Regarding `CC(O)CN1CCN(Cc2coc(-c3ccc(Cl)cc3)n2)CC1` (configuration not stated), the INHIBITION was 47.1%.

With `Cc1cc(NC(=O)CN2CCn3c(C)nnc3C2)no1`, the INHIBITION came to 45.1%.

For `O=c1cc(Cn2cncn2)nc2n1CCCN(Cc1ccsc1)C2`, the INHIBITION is 12.7%.

For the compound `CN(C)[C@H]1CCN(c2nc(C(C)(C)C)nc3c2cnn3C)C1`, the INHIBITION is on record as 9.35%.

Regarding `CC(=O)Nc1ccc(CNCC(O)c2ccccc2)cc1` (configuration not stated), the INHIBITION is 39.7%.

Turning to `O=C([C@@H]1C[C@@H]2CCN(C3CCOCC3)C[C@@H]2O1)N1CCOCC1`, the INHIBITION is listed as -9.26%.

In the case of `CCCc1nn(Cc2csc(CC)n2)c(=O)o1`, the INHIBITION stood at 61%.

As for `CCOC(=O)c1nc(CC(=O)Nc2ccccc2)no1`, the INHIBITION is recorded as 45.5%.

In the case of `CCn1c(-c2ccccc2)nn(CC(=O)NCCc2ccc(C)o2)c1=O`, the INHIBITION came out at -19.1%.

For `Cc1ccc(CN(Cc2cccnc2)C2CC(C)(C)NC(C)(C)C2)s1`, the INHIBITION worked out at 42.1%.

On to `O=C(NCCCN1CCOCC1)c1cccc(OCc2ccccc2)c1`, for which the INHIBITION came to 30%.

On to `CSCC(=O)N1CCc2nc(C)nc(NCc3ccccc3)c2CC1`, for which the INHIBITION was 37.3%.

For the compound `COCCC(=O)NCc1ccc(-c2ccccc2C(=O)O)cn1`, the INHIBITION is recorded as 5.23%.

In the case of `CCCn1ccnc1-c1cccc(NC(=O)C2CCCOC2)c1` (configuration not stated), the INHIBITION came out at 55%.

As for `COC(=O)c1ccc(C(=O)N2CCc3c(ncn3C3CC3)C2)cc1`, the INHIBITION is listed as -36.95%.

Take `COCCn1c2c(ccc1=O)CC(NC(=O)c1cscn1)CC2` (configuration not stated): the INHIBITION was found to be 70.2%.

As to `CCCn1ncc(-c2ccnc(NC3CCSC3)n2)c1C` (configuration not stated), the INHIBITION worked out at 49.9%.

Turning to `COc1ccc(-c2cc(C(=O)NCCn3ccnc3)n(C)n2)cc1`, the INHIBITION is -5.8%.

As to `Cc1cccc(Nc2nccnc2C2CCCN(CC(=O)N(C)C)C2)n1` (configuration not stated), the INHIBITION is 36.7%.

Turning to `COc1ccc(C)cc1CN(C)CC(N)=O`, the INHIBITION is recorded as -33.4%.

Consider `CCC(=O)N1CCCCC1c1nc(O)c2c(n1)CN(C(=O)C1CC1)CC2` (configuration not stated), for which the INHIBITION is 34.65%.

`NC(=O)N1CCc2cc(C(=O)O)c(-c3ccsc3)nc2CC1`: the INHIBITION turned out to be 74.8%.
